Tg IFNy HTS: inhibitors of Toxoplasma gondii growth with IFN-gamma; Toxoplasma gondii growth in IFN-gamma-treated host cells; active compounds read low; activity change, negative = inhibition, % (concentration not given with the values); hit rate 3.8% among 69,000; in the data active = activity change below about -70%, passing the limit was not always enough;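 also: host cells are HeLa cells infected with Toxoplasma gondii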
* = called active by the depositor; ! = not active in a repeat. Many of the other results were omitted from the sample, so hits are more common in it than they were.

`CN1CCN(c2ccc(NC(=O)Nc3ccc(C(F)(F)F)cc3)cc2)CC1` gave Tg IFNy HTS 1.
CC(C)(C)NC(=O)N1CCC(c2nc(CCNC(=O)C3CC3)cs2)CC1 was read as Tg IFNy HTS -16.
For OC(CN1CCCC1)Cn1ccc(C(F)(F)F)n1 (configuration not stated) the results were Tg IFNy HTS 67.
`CN(C)CCOc1ccc(-c2nc(-c3ccc4c(c3)CC/C4=N\O)c(-c3ccncc3)[nH]2)cc1` gave Tg IFNy HTS -79*.
O=C(c1ccccc1-c1ncc[nH]1)N1CC(=O)N(C2CCCCC2)CC(OCc2ccccn2)C1 (configuration not stated) was read as Tg IFNy HTS -33.
For COc1ccc(-n2c(=O)c(C(=O)Nc3cccc(Cl)c3)c(O)c3cccnc32)cc1 the results were Tg IFNy HTS 99.
`Cc1ccc(NC(=O)c2nc(Nc3ccc(C)cc3)c3ccccc3n2)cc1` gave Tg IFNy HTS 44.
`Cc1ccc(CNC(=O)Cn2ncc3c(N4CCN(c5ccccn5)CC4)ncnc32)cc1C` gave Tg IFNy HTS 134.
Screening CN(C)CC/C=C1/c2ccccc2COc2ccc(CC(=O)O)cc21 returned Tg IFNy HTS -2.
Screening COc1cccc(S(=O)(=O)Nc2ccc3c(c2)CCC(=O)N3CC(C)C)c1 returned Tg IFNy HTS -52.
`CC(C)C(NC(=O)C1Oc2ccccc2O1)c1cccs1` (configuration not stated) gave Tg IFNy HTS 46.
For CCN1C(=O)N(Cc2cccc(OC)c2)C(=O)C12CCN(CC(c1ccccc1)c1ccccc1)CC2 the results were Tg IFNy HTS 9.
Screening CN1CCOCC2(CCCN(C(=O)Cc3cccs3)C2)C1 (configuration not stated) returned Tg IFNy HTS -3.
O=C(CCc1ccc(-c2ccc(Cl)cc2)[nH]1)N1CCCn2cncc2C1 was read as Tg IFNy HTS 9.
`Cc1ccc(C)c(NC(=O)CCNC(=O)c2cc(C3CC3)[nH]n2)c1` gave Tg IFNy HTS 7.
Screening CC(C)c1nc2ccc(NC(=O)c3ccc(Cn4ccnc4)o3)cc2s1 returned Tg IFNy HTS -9.
For C/C(=N\N=C1\NC(=O)C(CC(=O)Nc2ccc(Cl)cc2)S1)c1ccco1 (configuration not stated) the results were Tg IFNy HTS -23.
`COc1ccc(NC(=O)CN2CCC3(CC2)N=C(c2ccc(C(C)(C)C)cc2)C(=O)N3)cc1` gave Tg IFNy HTS 77.
Screening CC(C)(C)c1ccc(C(=O)N2CCCn3c2nc2ccccc2c3=O)cc1 returned Tg IFNy HTS -40.
Screening Cc1cc(-c2cccc3ccnn23)cnc1N returned Tg IFNy HTS 5.
Screening Nc1nc(Nc2ccc3c(c2)CC[C@@H](N2CCCC2)CC3)nn1-c1cc2c(nn1)-c1ccccc1CCC2 returned Tg IFNy HTS -76*.
CNCCCN1c2ccccc2CCc2ccccc21 was read as Tg IFNy HTS -83*!.
`C[C@H](O[C@H]1OCCN(Cc2n[nH]c(=O)[nH]2)[C@H]1c1ccc(F)cc1)c1cc(C(F)(F)F)cc(C(F)(F)F)c1` gave Tg IFNy HTS -72*.
O=C(NC(=O)c1cnccc1C(F)(F)F)Nc1ccc(Cl)cc1Cl was read as Tg IFNy HTS -54.
For Cc1ccc(CC(=O)Nc2ccc(-c3nc(Cn4cc(C)cn4)c(C)o3)cc2)cc1 the results were Tg IFNy HTS -48.
For CC(C)c1cc(N2CCOC(C(F)(F)F)C2)nc(C(F)(F)F)n1 (configuration not stated) the results were Tg IFNy HTS -81*.
For CCN(C(=O)c1cc2cccnc2n(Cc2ccc(Cl)cc2)c1=O)C1CCCCC1 the results were Tg IFNy HTS 92.
`CCOc1ccc(-c2nc3c(s2)CN(S(=O)(=O)c2cc(C)cc(C)c2)CC3)cc1` gave Tg IFNy HTS -95*.
CCC(C)NCCOc1ccc(C(C)(C)c2ccccc2)cc1 (configuration not stated) was read as Tg IFNy HTS -7.
Cc1cnn(Cc2nc(-c3ccc(NC(=O)c4ccc(C)c(F)c4)cc3)oc2C)c1 was read as Tg IFNy HTS -13.
Screening O=C(COc1ccc(Cl)cc1)ON=C1C2CC3CC(C2)CC1C3 returned Tg IFNy HTS -19.
For Cc1ccc(S(=O)(=O)NCCc2sc(-c3ccc(F)cc3)nc2C)cc1C the results were Tg IFNy HTS 28.
`FC(F)(F)c1cccc(-c2ccc(-c3cccc(C(F)(F)F)c3)o2)c1` gave Tg IFNy HTS -11.
CCOCC1CN(Cc2c(C)noc2C)Cc2ncn(CC3CC3)c21 (configuration not stated) was read as Tg IFNy HTS -6.
O=C(c1ccc2c(c1)CCC(=O)N2Cc1ccccc1)N1CCN(c2ccccc2F)CC1 was read as Tg IFNy HTS -102*.
For C[C@@H]1CN([C@H](C)CO)C(=O)c2cccc(NC(=O)C3CCOCC3)c2O[C@@H]1CN(C)C(=O)Nc1cccc2ccccc12 the results were Tg IFNy HTS -8.
CC(=O)OCc1cc(C(C)=O)ccc1OC(C)=O was read as Tg IFNy HTS -3.
Screening CCS(=O)(=O)N1CC[C@@H]2C(=O)N(c3ccsc3)CCO[C@@H]2C1 returned Tg IFNy HTS -14.
Screening O=C(CN1CCCC1Cn1cccn1)Nc1nc2c(s1)CCCC2 (configuration not stated) returned Tg IFNy HTS -78*.
O=c1cc(-c2ccc(O)cc2)oc2ccc(O)cc12 was read as Tg IFNy HTS -87*.
Screening O=C(Nc1csc(C(F)(F)F)c1-c1ccccc1)c1ccco1 returned Tg IFNy HTS 61.
`CCCSCCCNc1nc(-c2nnc(-c3ccccc3)o2)nc2ccccc12` gave Tg IFNy HTS -92*.
For Cc1nc(-c2ccccc2)c(C(=O)N2CCN3C(=O)CNC(=O)C3C2)s1 (configuration not stated) the results were Tg IFNy HTS -8.
`COc1ccc(-c2cnc(NC(=O)COc3ccc4nsnc4c3)n2C)cc1` gave Tg IFNy HTS 10.
For O=C(c1cc2cccnc2n(Cc2ccc(F)cc2)c1=O)N1CCN(c2cccc(Cl)c2)CC1 the results were Tg IFNy HTS -119*.
Cn1c(=O)c2c(nc(SCCN3CCCCC3)n2C)n(C)c1=O was read as Tg IFNy HTS -5.
For CC[C@@H](Nc1c(Nc2cccc(C(=O)N(C)C)c2O)c(=O)c1=O)c1ccc(C)o1 the results were Tg IFNy HTS 9.
CCOC(=O)c1cc(C)nc2c1c(=O)n(Cc1nc(-c3ccc(C)cc3)oc1C)c(=O)n2C was read as Tg IFNy HTS 8.
Screening Cc1noc(C)c1NC(=O)Nc1ccc2c(c1)C(=O)N([C@H](C)CO)C[C@@H](C)[C@H](CN(C)S(=O)(=O)c1cccs1)OCCCC[C@@H](C)O2 returned Tg IFNy HTS 90.
Cc1cc(C)n(-c2ccc(C(=O)O)cn2)n1 was read as Tg IFNy HTS -44.
`CCn1c(=O)c(-c2nc(-c3ccccc3C)no2)c(O)c2cc(F)ccc21` gave Tg IFNy HTS 35.
CCCCN(C)C(=O)c1ccc(-c2nc(CN3CCN(c4ccccc4)CC3)c(C)o2)cc1 was read as Tg IFNy HTS -32.
